The record followed here is publication PMC12136788.

Over roughly 24,000 sequences, “enrichment r” has its median near 0.99; the highest 2% begin near 3.7. This is one part of a sample in which the highest values are shown more often than they occur.

T1: UNK ZnF1-3 (human, UniProt Q9C0B0 31-174)
T1 sequence: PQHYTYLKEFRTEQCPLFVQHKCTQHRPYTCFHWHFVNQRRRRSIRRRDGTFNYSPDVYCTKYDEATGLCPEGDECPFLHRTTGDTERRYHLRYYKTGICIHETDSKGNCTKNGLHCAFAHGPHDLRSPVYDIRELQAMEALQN

B1: chr17:45747064:45747065:+_ENSG00000108424_ENST00000290158|hu_hu|hu_hu_hu_mus_True|38_98 (ssRNA)
RNA: GGGAGUUCUACAGUCCGACGAUCGCCCACAGUCCACGCAGCUGUAUCUCGAACAACUACACUGGGGUCUUUCAUUAGUUCUAUUAGGGUGGGCAUAGCCUGUAUAACUAAUGGUUUCAGUUGAUUAGGCUCUGGUCCUUCCAACAACAGAGGAUUGAGCAUCA
B2: chr1:244855233:244855234:+_ENSG00000121644_ENST00000302550|hu_mus|hu_hu_hu_mus_True|98_98 (ssRNA)
RNA: GGGAGUUCUACAGUCCGACGAUCCAUCAGAUGGUAGGCAUUGCCUUUAUACUCUUUCCCCAGUUCUUCUACAAUUUUCUCUAUAUCAUCUUCUAGAAAGUCCGUACUUCCUAGAACAACAGCUUCUUUAAAUUUAAAUGUUUCCAACAGAGGAUUGAGCAUCA
B3: chr3:10015032:10015033:+_ENSMUSG00000027533_ENSMUST00000029046|mus_mus|mus_mus_mus_hu_True|58_58 (ssRNA)
RNA: GGGAGUUCUACAGUCCGACGAUCGUUUUUACCAUCACAAGUGAUGAUACAAUCUGGCUUGGCCAUUGCGCCCAUUUUCCUAAGAGCUAUUCCCACUCCUAGCUCCUUCAUGUAUUCAUCAAAGCCUUUGCUGUCCACCAGGCGCAACAGAGGAUUGAGCAUCA
B4: chr14:102449733:102449734:+_ENSG00000197102_ENST00000360184|hu_mus|FALSE|FALSE (ssRNA)
RNA: GGGAGUUCUACAGUCCGACGAUCCAGCACCUGGAGCUUCUCGUACUCGUCGUCCCACGUCUGGAAGACUUCGAAGCAAGCCACCAUGACCUUUUCAAACUCUUCAUAGGCUACAUGCAUCAACUUCCGAGUGCCCAAGACCUUCAACAGAGGAUUGAGCAUCA
B5: chr7:107985766:107985767:+_ENSMUSG00000029461_ENSMUST00000049053|mus_hu|FALSE|FALSE (ssRNA)
RNA: GGGAGUUCUACAGUCCGACGAUCCCCUAGGUAAAUUUUUGUAAGCAAGGUGCCCACUAGGUAGGAAGGCUGCAUUUAAUGCUAAUUUACUGUAAGGUCUAGGGAAGUCCUUUCCGCUUCUCUGGGCCUCAGUUUCCUCAUCUGCAACAGAGGAUUGAGCAUCA
B6: chr4:140213729:140213730:-_ENSG00000109390_ENST00000265500|hu_mus|FALSE|FALSE (ssRNA)
RNA: GGGAGUUCUACAGUCCGACGAUCGAAGCUGACUGUAUUAUUUCCAAAGUUUAUUCCAAUCCAUUUCUUCUUUUAUACUCCAAAACAUCUUCAUUGUGUGUUUGGAUGAGCUACAAGAUAAUGGUUAAAAUUAGAAAUGUGAGCCAACAGAGGAUUGAGCAUCA
B7: 48457567_48458910_1668_CDS_ENSG00000079387_ENST00000551330|human|control|control (ssRNA)
RNA: GGGAGUUCUACAGUCCGACGAUCGAGAACUUCAUCCUGAUUCCCAUUACGAAAUACAUUCUUUAUUUCUUUCUCCAUUUCCUCUGUAAUUUCAGGAAAUUCAUCUUCACUAUCAGUUAAUUUAUGACCUUUUUUUUGUGUUUCCAACAGAGGAUUGAGCAUCA
B8: chr14:49633609:49633610:-_ENSMUSG00000061244_ENSMUST00000162175|mus_mus|FALSE|FALSE (ssRNA)
RNA: GGGAGUUCUACAGUCCGACGAUCCAUUCAUUUUCUGACACCAACAUUUUCCAGGAUUAUAACAGUCAUGUAGGUUUAUAGAAUUUGAAAUUUAUAAAUUAAAGUAUAGAAUUCAACAUAACAGGGAAAAGAUAAAAAUACAGCCAACAGAGGAUUGAGCAUCA
B9: chr17:64801638:64801639:+_ENSG00000154229_ENST00000413366|hu_mus|hu_hu_hu_mus_False|28_38 (ssRNA)
RNA: GGGAGUUCUACAGUCCGACGAUCUAUAUAUAUAUAUACAUAUGUACACAUAUAUAGUAAAACCCUAGUUAAACGUGUAAAGUAGCCAUUCAUUUUUGAAAUUUUAUCUACAUUUAAAAAUUAAUAUAUCUGAUAGAGUGCCAGCAACAGAGGAUUGAGCAUCA
B10: chr14:57341393:57341394:-_ENSMUSG00000021938_ENSMUST00000022507|mus_hu|FALSE|FALSE (ssRNA)
RNA: GGGAGUUCUACAGUCCGACGAUCCUGAAUAUUCAGAAGCUAUAUGAAAUGUAGCUGGAAAUUCCGAUUUCACAGAACAUCAGUGGUUUAUACAAAUUAAACUCCCAUACCCUCCCACCCCCACAUAUACUACUCUAUCUACCCCAACAGAGGAUUGAGCAUCA
B11: 98287512_98287632_2604_3pUTR_ENSG00000180543_ENST00000322128|human|control|control (ssRNA)
RNA: GGGAGUUCUACAGUCCGACGAUCUACCUCCCCAGCUGUAUGUAGAAAAAUGUGGUUUUUCAGUUGUUUUCUCUGUGGUACUAUUUAAACAAAAUAAAAAAGAAUAAGGAAAGAAGGAAGGGGAAGGCAGAAGAGGAGGAAAGGCAACAGAGGAUUGAGCAUCA
B12: chr14:62153831:62153832:-_ENSMUSG00000021930_ENSMUST00000100496|mus_mus|FALSE|FALSE (ssRNA)
RNA: GGGAGUUCUACAGUCCGACGAUCAUAUUUGUUUAAAUAAGAUUAAAUAAGUUGCCUAGAUCUUUUAAACCAAACCUCAGCAUGGUAUAAUGAAUACAUGGGUUCCUUGGACAACAAUUAGAAGCUCAGUGUUCAGCAUGUGUUCAACAGAGGAUUGAGCAUCA
B13: chr6:30403744:30403745:+_ENSMUSG00000029775_ENSMUST00000068259|mus_mus|motif|central (ssRNA)
RNA: GGGAGUUCUACAGUCCGACGAUCAGGAGAAGGCUAAACACUGAUUAUCUAUGGAUUUCGAUUGUGUGUGCUUUCACCUUGCGGCAGUGGAUAACGAAAGAUCAGUCAUACUUUUAAUCUAGAAAUGUUAAUAUUUUCAUCAUACAACAGAGGAUUGAGCAUCA
B14: chr10:57235669:57235670:-_ENSMUSG00000019877_ENSMUST00000020027|mus_hu|FALSE|FALSE (ssRNA)
RNA: GGGAGUUCUACAGUCCGACGAUCAAAUUGUGGAAUACAAUGUCUACACACAGAAUAAGGUUGGGGAAUUAAGCUGAAUUGUUAUAUUCCAUUCACAUUAAUAAAUAUUUUUAAAGAAGAAAUUGUAGAUUUUAAAAGCUUCAUCAACAGAGGAUUGAGCAUCA
B15: chr11:130013608:130013609:+_ENSG00000084234_ENST00000528499|hu_hu|motif|central (ssRNA)
RNA: GGGAGUUCUACAGUCCGACGAUCAGCAUGUGUCAGACAAUACAAUGGAAGUGGGGUUUCUGAUUAAUUUAAAAAAGAAAACGGCAUCAAAUAUCUGCAAUAGAUCAUUUUUUUCAUUUAAGGUUUAUAUAUCAUAUAUUGUUACAACAGAGGAUUGAGCAUCA
B16: chr4:136876768:136876769:-_ENSMUSG00000006699_ENSMUST00000051477|mus_mus|FALSE|FALSE (ssRNA)
RNA: GGGAGUUCUACAGUCCGACGAUCAAACAACAAACGUUUGUGGGGAUUUUUGUUUUUUUUUUUAAACAAAGAAAACAAAAACUAGCACUCAUUGCUUUUCAGACAAUACAUAAUUAUUCAAAAUUAACUAUUACUGGAAGGGCACAACAGAGGAUUGAGCAUCA
B17: chr16:35696996:35696997:-_ENSMUSG00000022848_ENSMUST00000023554|mus_mus|FALSE|FALSE (ssRNA)
RNA: GGGAGUUCUACAGUCCGACGAUCAAGACGGGUCCAGGAGCCAUGCAAUGAGUAUGUUUUUGUUUUUGUUUUUUUUAAAAAUCCAUUAUUUAUAGAAAGAAAUAGGUAUUGGCAAAAAUCUGUCCAAUCAAAUACAAUGACUUCCAACAGAGGAUUGAGCAUCA
B18: chr7:141450121:141450122:+_ENSG00000106028_ENST00000265304|hu_mus|hu_hu_hu_mus_True|68_68 (ssRNA)
RNA: GGGAGUUCUACAGUCCGACGAUCUCAUCCGUUCUAUGCCUUUUCUUUUGUCUGGUCACUCAGAAAUAUAAUAUUAUCAGCUAUGAUUGUUGUUGCUUGCCGCCUCACAUUGUUUUUAUCCAUGUACUCGCCAUAGUCCACUUUCAACAGAGGAUUGAGCAUCA
B19: chr11:80063784:80063785:+_ENSMUSG00000017686_ENSMUST00000092857|mus_mus|FALSE|FALSE (ssRNA)
RNA: GGGAGUUCUACAGUCCGACGAUCCAUUAGGUUUCUUCCAAGGAGAGACUGAAGAACUCCAGUUUUCCCACAGCCUUUCACUCCAAUUACAUUACACCUGAACACAUUUCUCUGAGUCUGUUUUUUCUGCAGGUCAAUCUUUUUCAACAGAGGAUUGAGCAUCA
B20: chr9:95013113:95013114:-_ENSG00000196305_ENST00000443024|hu_hu|hu_hu_hu_mus_False|58_58 (ssRNA)
RNA: GGGAGUUCUACAGUCCGACGAUCCUCAGUCAGAAAGGGCGUGUAAGGGGCCAUCAGUCUGCACAGAGAAAGCAGGACACUAAACAAUGUCUCCAGAGCCAUGACACAGUCUUCCACCCCACUCUCACCCUUUAACCUCCUCCUCAACAGAGGAUUGAGCAUCA
B21: 76184225_76186117_1027_CDS_ENSG00000119685_ENST00000298832|human|control|control (ssRNA)
RNA: GGGAGUUCUACAGUCCGACGAUCCCAUUUGUUUCCAUAAUCCUCCACUUCUGGAUCGUCACAACUGACGUAAUCUCCACUUUUCUUGUUGACACUGUAGUUUGUCAGAUGCAUGAACUGGUUCCGAAUGUUCUUGGCUCCUUGCAACAGAGGAUUGAGCAUCA
B22: chr11:31958201:31958202:+_ENSMUSG00000020297_ENSMUST00000020537|mus_mus|FALSE|FALSE (ssRNA)
RNA: GGGAGUUCUACAGUCCGACGAUCCCAUGAGUUUGUGCAAAUCUUGCAAGCUCACCAUUGAGUGGUACUCUGUGCAUUCCUAGUUGAGAAAUGCCAACAUCACCUUCCUCUCCAAAUCAGCCUUGCCUGCCAUCGCUGUGCUUCCAACAGAGGAUUGAGCAUCA

The target of the experiment is T1, UNK ZnF1-3. Briefly: nsRBNS (natural sequence RNA bind-n-seq); RBNS binding buffer (assumed for nsRBNS): 25 mM Tris pH 7.5, 150 mM KCl, 3 mM MgCl2, 0.01% Triton X-100, 500 ug/ml BSA, 20 U/ml SUPERase-In, 4 C; UNK is unkempt and MSI1 is Musashi-1; names of the RNAs are library labels; protein concentration not given here; high values mean tight binding.
For B1, the binding signal worked out at 0.573 enrichment R.
In the case of B2 it was 1.59 enrichment R.
Turning to B3, the binding signal turned out to be 0.594 enrichment R.
B4 registered a binding signal of 1.2 enrichment R.
In the case of B5 it was 0.876 enrichment R; in that of B6, 1.21 enrichment R.
B7 showed a binding signal of 0.373 enrichment R.
In the case of B8 it was 5.9 enrichment R; in that of B9, 2.54 enrichment R.
In the case of B10 it was 4.65 enrichment R; in that of B11, 3.05 enrichment R; in that of B12, 0.982 enrichment R.
As to B13, the binding signal is 0.934 enrichment R.
B14 showed a binding signal of 6.49 enrichment R.
In the case of B15 it was 5.2 enrichment R; in that of B16, 0.695 enrichment R; in that of B17, 2.16 enrichment R.
In the case of B18 it was 0.465 enrichment R; in that of B19, 0.484 enrichment R; in that of B20, 1.48 enrichment R.
For B21 the value was 0.4 enrichment R; for B22, 0.67 enrichment R.
